According to PubChem BioAssay AID1159580 (chemical genetic matrix, 2015):
Several values for one entry are separate records, joined by “and”; a condition that tells them apart may be missing. Identical values can stand only once. Hit rate of the full screen: of about 5,500 compounds, about 2,000 (36%) were called active. Another 18% or so got no clear call; they are omitted. Rule as the data show it: active = normalized growth mostly below about 0.91 (no sharp cut-off); inconclusive = no clear call, values can overlap the other calls; inactive = mostly above about 0.92. This is one part of the list.

Assay: chemical genetic growth profiling, strain panel (AID 1159580);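 also: tested at 20 µM; growth read once vehicle control cultures reached saturation at 30 °C; 1 = growth at the plate median or of vehicle wells; lower values mean less growth of the strain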
Conditions: S. cerevisiae deletion strains, growth OD

Measured: normalized growth

CNC[C@H](O)c1cccc(O)c1
inactive: locus YAL013W, strain DEP1, stronger effect = lower value 1.01 | locus YAL021C, strain ccr4, stronger effect = lower value 0.979 | locus YAL026C, strain drs2, stronger effect = lower value 0.997 | locus YAL030W, strain snc1, stronger effect = lower value 0.986 | locus YBL061C, strain skt5, stronger effect = lower value 0.988 | locus YBR009C, strain hhf1, stronger effect = lower value 0.995 | locus YBR021W, strain FUR4, stronger effect = lower value 1 | locus YBR023C, strain chs3, stronger effect = lower value 0.986 | locus YBR171W, strain sec66, stronger effect = lower value 0.98 | locus YBR229C, strain ROT2, stronger effect = lower value 1.01 | locus YBR231C, strain swc5, stronger effect = lower value 0.967 | locus YBR279W, strain paf1, stronger effect = lower value 0.991 | locus YCL011C, strain gbp2, stronger effect = lower value 1 | locus YCL016C, strain dcc1, stronger effect = lower value 0.983 | locus YCL029C, strain bik1, stronger effect = lower value 1.02 | locus YCL069W, strain vba3, stronger effect = lower value 0.991 | locus YCR088W, strain abp1, stronger effect = lower value 0.986 | locus YDL005C, strain med2, stronger effect = lower value 0.968 | locus YDL035C, strain GPR1, stronger effect = lower value 1.01 | locus YDL040C, strain nat1, stronger effect = lower value 0.984 | locus YDL074C, strain BRE1, stronger effect = lower value 1.01 | locus YDL101C, strain DUN1, stronger effect = lower value 1.01 | locus YDL134C, strain PPH21, stronger effect = lower value 1.01 | locus YDL185W, strain tfp1, stronger effect = lower value 1.02 | locus YDL192W, strain arf1, stronger effect = lower value 1.02 | locus YDR001C, strain nth1, stronger effect = lower value 0.991 | locus YDR069C, strain doa4, stronger effect = lower value 0.982 | locus YDR101C, strain arx1, stronger effect = lower value 1.02 | locus YDR137W, strain rgp1, stronger effect = lower value 0.966 | locus YDR150W, strain NUM1, stronger effect = lower value 1.01 | locus YDR159W, strain sac3, stronger effect = lower value 0.981 | locus YDR162C, strain NBP2, stronger effect = lower value 1.01 | locus YDR195W, strain ref2 0.91 | locus YDR297W, strain sur2, stronger effect = lower value 0.981 | locus YDR318W, strain mcm21, stronger effect = lower value 1.02 | locus YDR334W, strain swr1, stronger effect = lower value 0.982 | locus YDR335W, strain msn5, stronger effect = lower value 0.99 | locus YDR388W, stronger effect = lower value 1.01 | locus YDR392W, strain spt3, stronger effect = lower value 1 | locus YDR502C, strain sam2, stronger effect = lower value 1.01 | locus YEL003W, strain gim4, stronger effect = lower value 0.989 | locus YEL037C, strain rad23, stronger effect = lower value 0.984 | locus YEL061C, strain CIN8 (second series), stronger effect = lower value 0.99 | locus YEL061C, strain CIN8, stronger effect = lower value 1.01 | locus YER015W, strain faa2, stronger effect = lower value 0.969 | locus YER016W, strain bim1, stronger effect = lower value 0.981 | locus YER110C, stronger effect = lower value 1.02 | locus YER111C, strain swi4, stronger effect = lower value 0.988 | locus YER155C, strain BEM2 (second series), stronger effect = lower value 0.953 | locus YER155C, strain BEM2, stronger effect = lower value 1 | locus YER167W, strain BCK2, stronger effect = lower value 1.01 | locus YFR010W, strain ubp6, stronger effect = lower value 0.976 | locus YGL078C, strain dbp3, stronger effect = lower value 1.01 | locus YGL086W, strain mad1, stronger effect = lower value 1 | locus YGL167C, strain pmr1, stronger effect = lower value 0.983 | locus YGL173C, strain kem1, stronger effect = lower value 0.955 | locus YGL227W, strain vid30, stronger effect = lower value 0.971 | locus YGL240W, strain doc1, stronger effect = lower value 0.95 | locus YGL248W, strain PDE1, stronger effect = lower value 1 | locus YGL253W, strain hxk2, stronger effect = lower value 1.01 | locus YGR078C, strain PAC10, stronger effect = lower value 0.996 | locus YGR135W, strain pre9, stronger effect = lower value 1 | locus YGR229C, strain SMI1, stronger effect = lower value 0.992 | locus YGR252W, strain gcn5, stronger effect = lower value 0.989 | locus YHR013C, strain ard1, stronger effect = lower value 0.982 | locus YHR027C, strain rpn1, stronger effect = lower value 0.99 | locus YHR030C, strain SLT2, stronger effect = lower value 1 and 1.01 | locus YHR079C, strain IRE1 (second series), stronger effect = lower value 1.02 | locus YHR079C, strain IRE1, stronger effect = lower value 1.03 | locus YHR094C, strain hxt1, stronger effect = lower value 1.02 | locus YHR129C, strain ARP1, stronger effect = lower value 1.01 | locus YHR142W, strain chs7, stronger effect = lower value 1 | locus YHR200W, strain rpn10, stronger effect = lower value 1.02 | locus YIL066C, strain RNR3, stronger effect = lower value 1.01 | locus YIL073C, strain SPO22, stronger effect = lower value 1.04 | locus YIL125W, strain kgd1, stronger effect = lower value 1.01 | locus YIR030C, strain dcg1, stronger effect = lower value 1.01 | locus YJL092W, strain hpr5, stronger effect = lower value 0.977 | locus YJL095W, strain BCK1 (second series), stronger effect = lower value 0.98 | locus YJL095W, strain BCK1, stronger effect = lower value 1.01 and 1.02 | locus YJL115W, strain asf1, stronger effect = lower value 0.976 | locus YJL129C, strain trk1, stronger effect = lower value 0.977 | locus YJL134W, strain LCB3, stronger effect = lower value 1 | locus YJL154C, strain vps35, stronger effect = lower value 0.987 | locus YJL164C, strain tpk1, stronger effect = lower value 0.985 | locus YJL166W, strain qcr8, stronger effect = lower value 0.956 | locus YJL168C, strain set2, stronger effect = lower value 1.02 | locus YJL187C, strain SWE1 (second series), stronger effect = lower value 1.01 | locus YJR043C, strain POL32, stronger effect = lower value 0.996 | locus YJR066W, strain TOR1, stronger effect = lower value 0.969 | locus YJR075W, strain HOC1, stronger effect = lower value 1
